Measurements as given in PubChem BioAssay (Tox21).
Inconclusive results are not listed. The source made the active and inactive calls. Calls follow the shape of the dose curve; as a rule, active = well fitted curve in the direction sought with a large enough effect in the repeat runs; inconclusive = weak or mixed curves; inactive = no such curve, though single readings can be large; an effect the other way counts as inactive or inconclusive.

Columns and labels:
[1] = A CellTox Green Cytotoxicity Assay to monitor cytotoxicity in HEK293 cells - 40 hour (AID 1224871); also: nearly all actives have a fitted effect of over 45% in size
Outline: (§1)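 HEK293 cells premixed with CellTox Green dye were seeded at 600 cells/well and left 5 h at 37 C/5% CO2 before pin transfer of 23 nL compound in DMSO. Fluorescence from dye bound to dead-cell DNA was read during 40 h treatment.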

[2] = qHTS RealTime-Glo MT Cell Viability Assay in HEK293 cells - 16 hour (AID 1224872); also: top concentration of the series differs between compounds; nearly all actives have a fitted effect of over 50% in size
Outline: (§2)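 Quantitative high-throughput screen of the Tox21 10K library in HEK293: cells and RealTime-Glo reagents plated together, compound added at 5 h, luminescence monitored through 40 h at 37 C.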

[3] = qHTS RealTime-Glo MT Cell Viability Assay in HepG2 cells - 8 hour (AID 1224873); also: nearly all actives have a fitted effect of over 55% in size
Outline: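 Real-time viability: cells seeded at 600 per well together with NanoLuc and cell-permeant prosubstrate, compounds added after 5 h incubation. Luminescence tracked at 0, 8, 16, 24, 32 and 40 h of exposure.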

[4] = qHTS RealTime-Glo MT Cell Viability Assay in HEK293 cells - 40 hour (AID 1224874); details: RealTime-Glo luminescence; max response: active compounds read low; also: nearly all actives have a fitted effect of over 50% in size
Outline: (§3)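 HEK293 cells mixed with RealTime-Glo reagents (NanoLuc plus cell-permeant prosubstrate) at 600 cells/well, preincubated 5 h at 37 C/5% CO2, then given 23 nL compound in DMSO. Nonlytic luminescence from viable cells was read at 0, 8, 16, 24, 32 and 40 h.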

[5] = A CellTox Green Cytotoxicity Assay to monitor cytotoxicity in HEK293 cells - 24 hour (AID 1224875); also: series mostly up to about 77 µM; nearly all actives have a fitted effect of over 45% in size
Outline: as §1

[6] = A CellTox Green Cytotoxicity Assay to monitor cytotoxicity in HepG2 cells - 16 hour (AID 1224876); also: nearly all actives have a fitted effect of over 45% in size
Outline: (§4)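 HepG2 cells were seeded together with the CellTox Green dye at 600 cells/well, left 5 h at 37 C/5% CO2, then given compounds in DMSO. Fluorescence from dye bound to dead-cell DNA was read repeatedly over 40 h of treatment at 37 C.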

[7] = qHTS RealTime-Glo MT Cell Viability Assay in HepG2 cells - 32 hour (AID 1224877); also: nearly all actives have a fitted effect of over 55% in size
Outline: (§5)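 Compound treatment began 5 h after plating HepG2 cells (600/well) with NanoLuc luciferase and prosubstrate. Plates stayed at 37 C for 40 h; luminescence was captured at six time points, 0 h through 40 h.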

[8] = A CellTox Green Cytotoxicity Assay to monitor cytotoxicity in HepG2 cells - 24 hour (AID 1224878); also: nearly all actives have a fitted effect of over 45% in size
Outline: as §4

[9] = A CellTox Green Cytotoxicity Assay to monitor cytotoxicity in HepG2 cells - 40 hour (AID 1224879); also: nearly all actives have a fitted effect of over 40% in size
Outline: as §4

[10] = qHTS RealTime-Glo MT Cell Viability Assay in HEK293 cells - 0 hour (AID 1224880)
Outline: as §3

[11] = A CellTox Green Cytotoxicity Assay to monitor cytotoxicity in HEK293 cells - 32 hour (AID 1224881); also: nearly all actives have a fitted effect of over 40% in size
Outline: as §1

[12] = A CellTox Green Cytotoxicity Assay to monitor cytotoxicity in HepG2 cells - 0 hour (AID 1224882); also: nearly all actives have a fitted effect of over 35% in size
Outline: as §4

[13] = A CellTox Green Cytotoxicity Assay to monitor cytotoxicity in HepG2 cells - 32 hour (AID 1224883); also: nearly all actives have a fitted effect of over 50% in size
Outline: as §4

[14] = A CellTox Green Cytotoxicity Assay to monitor cytotoxicity in HEK293 cells - 8 hour (AID 1224884); also: nearly all actives have a fitted effect of over 35% in size
Outline: as §1

[15] = qHTS RealTime-Glo MT Cell Viability Assay in HEK293 cells - 24 hour (AID 1224886); also: top concentration of the series differs between compounds; nearly all actives have a fitted effect of over 50% in size
Outline: as §2

[16] = qHTS RealTime-Glo MT Cell Viability Assay in HEK293 cells - 8 hour (AID 1224887)
Outline: as §3

[17] = A CellTox Green Cytotoxicity Assay to monitor cytotoxicity in HEK293 cells - 16 hour (AID 1224888); also: nearly all actives have a fitted effect of over 35% in size
Outline: as §1

[18] = A CellTox Green Cytotoxicity Assay to monitor cytotoxicity in HepG2 cells - 8 hour (AID 1224890); also: nearly all actives have a fitted effect of over 45% in size
Outline: as §4

[19] = qHTS RealTime-Glo MT Cell Viability Assay in HepG2 cells - 16 hour (AID 1224885); also: nearly all actives have a fitted effect of over 50% in size
Outline: as §5

[20] = qHTS RealTime-Glo MT Cell Viability Assay in HepG2 cells - 0 hour (AID 1224889); also: nearly all actives have a fitted effect of over 50% in size
Outline: as §5
% is scaled to controls: 0 for no effect and ±100 for the full control effect.

CC(C)(O)C(Cl)(Cl)Cl
inactive: Potency [1] | Potency [2] | outcome [3] | max response [4] 4.01% | Potency [5] | Potency [6] | Potency [7] | Potency [8] | Potency [9] | outcome [10] | Potency [11] | outcome [12] | Potency [13] | Potency [14] | Potency [15] | Potency [16] | Potency [17] | Potency [18]

CCC1(CC)C(=O)C=CNC1=O
inactive: Potency [1] | Potency [2] | outcome [3] | max response [4] 1.59% | Potency [5] | Potency [6] | Potency [7] | Potency [8] | Potency [9] | outcome [10] | Potency [11] | outcome [12] | Potency [13] | Potency [19] | Potency [15] | Potency [16] | Potency [17] | outcome [20] | Potency [18]

COc1cc(CCN)cc(OC)c1OC
inactive: Potency [1] | Potency [2] | outcome [3] | max response [4] -4.29% | Potency [5] | Potency [6] | Potency [7] | Potency [8] | Potency [9] | outcome [10] | Potency [11] | outcome [12] | Potency [13] | Potency [14] | Potency [19] | Potency [15] | Potency [16] | Potency [18]

C=CCC1(C(C)CC)C(=O)NC(=O)NC1=O (stereo not drawn)
inactive: Potency [1] | Potency [2] | outcome [3] | max response [4] 5.74% | Potency [5] | Potency [6] | Potency [7] | Potency [8] | Potency [9] | outcome [10] | Potency [11] | outcome [12] | Potency [13] | Potency [19] | Potency [15] | Potency [16] | Potency [17] | Potency [18]

NC(=O)CS(=O)C(c1ccccc1)c1ccccc1 (stereo not drawn)
inactive: Potency [1] | Potency [2] | outcome [3] | max response [4] -4.1% | Potency [5] | Potency [6] | Potency [7] | Potency [8] | Potency [9] | outcome [10] | Potency [11] | outcome [12] | Potency [13] | Potency [19] | Potency [15] | Potency [16] | Potency [17] | outcome [20] | Potency [18]

COc1cccc(C=O)c1
inactive: Potency [1] | Potency [2] | outcome [3] | max response [4] -0.107% | Potency [5] | Potency [6] | Potency [7] | Potency [8] | Potency [9] | Potency [11] | outcome [12] | Potency [13] | Potency [14] | Potency [19] | Potency [15] | Potency [16] | Potency [17] | outcome [20] | Potency [18]

CCN(CCO)CCn1c(Cc2ccccc2)nc2c1c(=O)n(C)c(=O)n2C
inactive: Potency [1] | Potency [2] | outcome [3] | max response [4] -42.2% | Potency [5] | Potency [6] | Potency [7] | Potency [8] | Potency [9] | Potency [11] | outcome [12] | Potency [13] | Potency [14] | Potency [19] | Potency [15] | Potency [16] | Potency [17] | outcome [20] | Potency [18]

NNC(N)=O
inactive: Potency [1] | Potency [2] | outcome [3] | max response [4] 0.384% | Potency [5] | Potency [6] | Potency [7] | Potency [8] | Potency [9] | outcome [10] | Potency [11] | outcome [12] | Potency [13] | Potency [14] | Potency [15] | Potency [16] | Potency [17] | outcome [20] | Potency [18]

CCCCS(=O)(=O)Cl
inactive: Potency [1] | Potency [2] | outcome [3] | max response [4] 6.29% | Potency [5] | Potency [6] | Potency [7] | Potency [8] | Potency [9] | outcome [10] | Potency [11] | outcome [12] | Potency [13] | Potency [14] | Potency [19] | Potency [15] | Potency [17] | outcome [20] | Potency [18]

O=C1CC(=O)NC(=O)N1
inactive: Potency [1] | Potency [2] | outcome [3] | max response [4] 12.1% | Potency [5] | Potency [6] | Potency [7] | Potency [8] | Potency [9] | outcome [10] | Potency [11] | outcome [12] | Potency [13] | Potency [19] | Potency [15] | Potency [16] | Potency [17] | Potency [18]

CCOC(=O)COc1ccc(Cl)cc1Cl
inactive: Potency [1] | Potency [2] | outcome [3] | max response [4] -3.04% | Potency [5] | Potency [6] | Potency [7] | Potency [8] | Potency [9] | outcome [10] | Potency [11] | outcome [12] | Potency [13] | Potency [19] | Potency [15] | Potency [17] | outcome [20] | Potency [18]

CC1=C2[C@H]3OC(=O)[C@@H](C)[C@@H]3CC[C@@]2(C)C=CC1=O
inactive: Potency [1] | Potency [2] | outcome [3] | max response [4] 10.1% | Potency [5] | Potency [6] | Potency [7] | Potency [8] | Potency [9] | outcome [10] | Potency [11] | outcome [12] | Potency [13] | Potency [14] | Potency [15] | Potency [16] | outcome [20] | Potency [18]

CC(C)C(C)(N)C#N (stereo not drawn)
inactive: Potency [1] | Potency [2] | outcome [3] | max response [4] -5.83% | Potency [5] | Potency [6] | Potency [7] | Potency [8] | Potency [9] | outcome [10] | Potency [11] | outcome [12] | Potency [13] | Potency [14] | Potency [15] | Potency [16] | Potency [17] | outcome [20] | Potency [18]

O=C(Cl)C(Cl)(Cl)Cl
inactive: Potency [1] | Potency [2] | outcome [3] | max response [4] 1.29% | Potency [5] | Potency [6] | Potency [7] | Potency [8] | Potency [9] | outcome [10] | Potency [11] | outcome [12] | Potency [13] | Potency [14] | Potency [19] | Potency [15] | Potency [16] | Potency [18]

CCCOC(=O)c1cncn1C(C)c1ccccc1 (stereo not drawn)
inactive: Potency [1] | Potency [2] | outcome [3] | max response [4] -0.62% | Potency [5] | Potency [6] | Potency [7] | Potency [8] | Potency [9] | outcome [10] | Potency [11] | outcome [12] | Potency [13] | Potency [14] | Potency [19] | Potency [15] | Potency [17] | outcome [20] | Potency [18]
